Screening results (PubChem)
USP7 inh – human USP7 deubiquitinase inhibition. Q93009. purified USP7, Ub-rhodamine cleavage fluorescence. inhibition, % at 20 µM. hit rate 0.3% among 47,000
UCHL1 block – inhibitors of human UCHL1 deubiquitinase; purified UCHL1, Ub-rhodamine cleavage fluorescence; hit rate 0.2% among 47,000; P09936; inhibition, % at 20 µM; AID 1645859
OTUD3 inh – inhibitors of human OTUD3 deubiquitinase | Q5T2D3 | purified OTUD3, Ub-rhodamine fluorescence, 2 h | inhibition, % at 25 µM | hit rate 0.7% among 47,000
Target sequence (Q5T2D3 whole entry, looked up): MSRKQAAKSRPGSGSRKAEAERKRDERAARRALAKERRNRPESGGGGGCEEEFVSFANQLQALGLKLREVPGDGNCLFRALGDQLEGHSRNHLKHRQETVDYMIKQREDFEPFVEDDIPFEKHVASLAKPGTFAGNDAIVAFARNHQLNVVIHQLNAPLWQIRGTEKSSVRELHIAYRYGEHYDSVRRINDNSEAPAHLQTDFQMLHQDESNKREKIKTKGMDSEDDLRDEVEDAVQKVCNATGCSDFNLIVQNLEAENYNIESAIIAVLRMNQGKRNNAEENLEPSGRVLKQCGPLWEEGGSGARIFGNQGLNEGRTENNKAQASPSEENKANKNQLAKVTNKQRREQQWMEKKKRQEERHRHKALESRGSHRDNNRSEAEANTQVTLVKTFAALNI
* = called active by the depositor. Hits are enriched below; roughly 1.1% of the tested compounds scored in any of these assays. No stated cut-off is given here; in the data, active means inhibition above about 30%; inactive means the rest.

SMILES	USP7 inh	UCHL1 block	OTUD3 inh
O=C(Cc1ccc(-n2c(=O)c3ccccc3n(CC(=O)Nc3ccc(Cl)cc3Cl)c2=O)cc1)NCc1ccco1	14	2	3
CC1CC(=O)c2c(O)cccc2O1 (stereo not given)	7	1	7
C[C@@H](NC(=O)c1ccc2c(c1)OCO2)c1nc2cc(-c3ccccc3F)ncn2n1	1	0	11
Cc1ccc2c(c1)[nH]c1c(N3CCN(C/C=C/c4ccccc4)CC3)ncnc12	0	5	-21
Cc1nn(C)c(C)c1C1Nc2ccccc2C(=O)N1CCc1ccccc1 (stereo not given)	-2	1	12
O=C(Nc1ccc(Cl)cc1)c1nc(-n2cnnc2)ccc1Cl	-1	4	15
Cc1ccc(NC(=O)Nc2ccc(C)n(CC(=O)Nc3ccc(C)cc3C)c2=O)cc1	37*	0	74*
CC(=O)c1cc2c(=O)c3c(C(=O)O)c(O)c(O)cc3oc2c(C(C)=O)c1-c1coc2cc(O)c(O)c(C(=O)O)c2c1=O	-139	1	60*
Cc1ccc(NC(=O)Nc2ccc(C)n(CC(=O)Nc3cc(C)ccc3C)c2=O)cc1	17	0	46*
Cc1cc2c(cc1CCc1cc3c(cc1C)OCO3)OCO2	2	-1	0
Cc1nnc(-c2nnc(NCc3ccccc3)c3ccccc23)o1	-5	3	11
COc1cccc(CNC(=O)c2cccc(Nc3nc4ccccc4n4nnnc34)c2)c1	-32	-31	-110
COc1ccc(C2CC(=O)Nc3ccc4ccccc4c32)c(OC)c1OC (stereo not given)	0	2	11
CCc1cc(=O)n(CC(=O)Nc2ccc(F)c(F)c2)c(N2CCOCC2)n1	-22	0	9
Cc1ccc(NC(=O)CN2c3ccccc3S(=O)(=O)c3ccccc32)c(C)c1	7	3	0
C=C1C=C(CCC(=O)O)C(=O)OC1/C=C/C=C/C (stereo not given)	78*	81*	96*
CCC[C@H]1O[C@@H]2CC(=O)O[C@@H]2C2=C1C(=O)c1c(O)cccc1C2=O	-40	14	52*
O=C(Cn1c(=O)n(-c2ccc(Cl)cc2)c(=O)c2c3c(sc21)CCCC3)NCC1CCCO1 (stereo not given)	12	1	16
Cc1ccc(-n2nc(C(=O)N3CCCC3)cc2-c2cccnc2)cc1	-1	0	-2
COc1cc(O)c2c(c1C)C(C)(C(C)=O)OC2=O (stereo not given)	2	1	5
COc1ccccc1C(=O)N1CCC(c2nc3c(nnn3Cc3cccc(F)c3)c(=O)[nH]2)CC1	-5	-2	-2
CC(=O)OC1CC2CCC1N(Cc1ccccc1)C2=O (stereo not given)	4	1	11
COc1cc(C(=O)OCc2csc(-c3ccccc3)n2)ccc1OCC(=O)Nc1ccc(F)cc1	-55	0	36*
COc1cc2c(C#N)c(N3CCCC3)nc3c2c(n1)NC(C)(c1ccc(-c2ccccc2)cc1)N3 (stereo not given)	35*	17	-47
CCC(C)NC(=O)Cn1c(=O)n(-c2ccccc2)c(=O)c2ccc(C(=O)NCc3ccco3)cc21 (stereo not given)	-5	4	32*
SMILES	USP7 inh	UCHL1 block	OTUD3 inh
O=C(/C=C/c1ccc(O)c(O)c1)O[C@@H]1C[C@](O)(C(=O)O)C[C@@H](O)[C@H]1O	2	-4	-1
COC(=O)[C@H](Cc1ccc(O)cc1)NC(=O)c1ccc(Cl)cc1	0	2	-4
COc1cccc(C2c3[nH]c4ccccc4c3C[C@@H]3C(=O)N(CCCn4ccnc4)CC(=O)N23)c1OC (stereo not given in full)	-4	-3	-5
O=C(COc1nc2ccccc2nc1N1CCOCC1)Nc1cccc(S(=O)(=O)N2CCCCC2)c1	-6	-11	47*
CS(=O)(=O)N1CCN(c2ccc(NC(=O)COc3ccccc3)cc2)CC1	4	-3	-8
Cc1ccc(-n2c3c(c(=O)[nH]c2=O)CN(C2CCCC2)CN3)cc1	0	-5	-5
COC(=O)c1ccc(C(C(=O)NCC2CCCO2)N(C(=O)COc2ccc(F)cc2)c2ccc(F)cc2)cc1 (stereo not given)	-5	0	0
O=C(CSc1cn(CC(=O)N2CCCCC2)c2ccccc12)Nc1ccc2c(c1)OCO2	4	0	3
COc1ccc(/C=C/C(=O)N2CCCc3ccccc32)cc1OC	10	3	3
CCCCNC(=O)CSc1nnc(-c2cc3ccccc3n2C)o1	5	4	31*
CCOc1ccc(CN2C(=O)c3ccccc3C2C(=O)NCc2ccccc2OC)cc1 (stereo not given)	6	3	14
